Reference: PubChem BioAssay AID2590 (National Center for Advancing Translational Sciences (NCATS), 2010)
Values joined by “and” are separate entries in the source; they are usually repeats but may differ in a detail not shown here. Equal entries are not always repeated. Records with an inconclusive call do not appear. Values without a mark were called inactive. Active and inactive are the calls of the source. Calls follow the shape of the dose curve; as a rule, active = well fitted curve in the direction sought with a large enough effect; inconclusive = small, poorly fitted or top-dose-only effect, or another doubt; inactive = no such curve, though single readings can be large or run the other way.

target: Lysosomal acid glucosylceramidase (Homo sapiens) (UniProt P04062); test: qHTS Assay for Inhibitors and Activators of N370S glucocerebrosidase as a Potential Chaperone Treatment of Gaucher Disease: Primary Screen Confirmation; details: N370S glucocerebrosidase enzyme activity, fluorogenic substrate; series mostly up to 54 µM; activity change, negative = inhibition: at the top concentration;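 as to Potency: enzyme source is Gaucher patient spleen homogenate not purified recombinant protein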;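 as to activity change, negative = inhibition: 0% = enzyme with DMSO and -100% = no enzyme basal signal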
Sequence (P04062 whole entry N409S): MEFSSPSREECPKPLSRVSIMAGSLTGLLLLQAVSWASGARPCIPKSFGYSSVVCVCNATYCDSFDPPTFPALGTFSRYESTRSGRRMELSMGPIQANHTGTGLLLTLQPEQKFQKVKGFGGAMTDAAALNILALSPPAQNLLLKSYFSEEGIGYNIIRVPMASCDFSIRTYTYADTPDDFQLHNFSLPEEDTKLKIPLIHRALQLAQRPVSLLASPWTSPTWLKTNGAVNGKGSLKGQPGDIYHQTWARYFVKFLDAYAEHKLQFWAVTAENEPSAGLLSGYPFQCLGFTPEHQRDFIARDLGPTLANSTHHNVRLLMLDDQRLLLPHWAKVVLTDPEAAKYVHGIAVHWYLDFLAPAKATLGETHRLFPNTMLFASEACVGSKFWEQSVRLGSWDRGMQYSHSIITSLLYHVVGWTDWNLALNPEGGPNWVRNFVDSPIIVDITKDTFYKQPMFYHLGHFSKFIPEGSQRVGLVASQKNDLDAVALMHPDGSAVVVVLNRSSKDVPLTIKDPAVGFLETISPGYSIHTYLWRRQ
Outline: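 Patient-spleen homogenate carrying N370S GC (27 ug) in pH 5.0 citrate buffer with 0.01% Tween-20, 1 mM 4-methylumbelliferyl-beta-glucoside, 40 min at 37C; fluorescence 365/440 nm after NaOH/glycine stop; AC50 from Hill fits.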
Potency is read from the fitted curve at half-maximal effect.

**Q.** Which Potency does the source give for `O=S(=O)(c1ccc(F)cc1)N1CCN(c2nc(-c3ccccc3)nc3ccccc23)CC1` here?
**A.** The Potency was 6.51 µM (active).

**Q.** For `Cc1ccccc1-c1nccc(NCc2cccs2)n1`, which Potency is on record?
**A.** Its Potency is 15.8 µM (active).

**Q.** For `O=S(=O)(c1ccc2c(Cl)cccc2c1)N1CCN(c2nc(-c3cccs3)nc3ccccc23)CC1`, which Potency is on record?
**A.** Its Potency is 2.01 µM (active).

**Q.** How did the Potency turn out when `Cc1cc(C)cc(N(CC(=O)Nc2ccc(Br)cc2)S(=O)(=O)c2c(C)[nH]c(=O)[nH]c2=O)c1` was run?
**A.** The Potency was 2.06 µM (active).

**Q.** `Cc1ccc(S(=O)(=O)C2CCN(c3nc(-c4cccs4)nc4ccccc34)CC2)cc1` was tested. Which Potency did it give?
**A.** The Potency was 8.19 µM (active).

**Q.** How did the Potency turn out when `CC(=O)c1ccc(S(=O)(=O)N2CCN(c3nc(-c4cccs4)nc4ccccc34)CC2)cc1` was run?
**A.** Its Potency is 1.79 µM (active).

**Q.** How did the “activity change, negative = inhibition” value turn out when `CCN(Cc1ccccc1)c1ccc(Br)cn1` was run?
**A.** Its value is -10.6%.

**Q.** Which Potency does the source give for `CC(=O)c1cccc(S(=O)(=O)N2CCN(c3nc(-c4cccs4)nc4ccccc34)CC2)c1` here?
**A.** Its Potency is 2.25 µM (active).

**Q.** `Cc1ccc(S(=O)(=O)N2CCN(c3nc(-c4cscn4)nc4ccccc34)CC2)cc1` was tested. Which Potency did it give?
**A.** Its Potency is 4.11 µM (active).

**Q.** How did the “activity change, negative = inhibition” value turn out when `O=S(=O)(c1ccccc1)N1CCN(c2nccc(-c3cccs3)n2)CC1` was run?
**A.** Its value is -3.77%.

**Q.** For `Cc1ccc(S(=O)(=O)N2CCC(c3nc(-c4cccs4)nc4ccccc34)CC2)cc1`, which “activity change, negative = inhibition” value is on record?
**A.** The value was -20.3%.

**Q.** With `Cc1cc2nn(-c3ccc(Cl)cc3)nc2cc1N` as the compound, how does the “activity change, negative = inhibition” value read?
**A.** The value was 6.68%.

**Q.** For `O=S(=O)(c1ccccc1Cl)N1CCN(c2nc(-c3cccs3)nc3ccccc23)CC1`, which Potency is on record?
**A.** The Potency was 1.16 µM (active) and 259 nM (active).

**Q.** How did the Potency turn out when `Cc1cc(C)cc(N(CC(=O)NC2CCC(C)CC2)S(=O)(=O)c2c(C)[nH]c(=O)[nH]c2=O)c1` (centres undefined) was run?
**A.** The Potency was 2.51 µM (active).

**Q.** How did the “activity change, negative = inhibition” value turn out when `O=C(Nc1cc(Br)ccc1O)c1cnn2c(C(F)F)cc(C3CC3)nc12` was run?
**A.** The value was 7.23%.

**Q.** Which “activity change, negative = inhibition” value does the source give for `O=S(=O)(c1ccc(Cl)cc1)N1CCN(c2nc(-c3ccc(F)cc3)nc3cc(Cl)ccc23)CC1` here?
**A.** The value was 1.27%.

**Q.** With `Cc1ccc(S(=O)(=O)N2CCN(c3nc(-c4cnccn4)nc4ccccc34)CC2)cc1` as the compound, how does the “activity change, negative = inhibition” value read?
**A.** Its value is -29.6%.

**Q.** With `Cc1ccc(-c2nc(Nc3ccc(O)cc3)c3ccccc3n2)cc1` as the compound, how does the Potency read?
**A.** Its Potency is 12.7 µM (active).

**Q.** `N#C/C(=C\c1c(Oc2ccccc2Cl)nc2ccccn2c1=O)C(=O)NC1CCS(=O)(=O)C1` (centres undefined) was tested. Which “activity change, negative = inhibition” value did it give?
**A.** The value was 1.08%.

**Q.** For `Cc1cc(C)cc(N(CC(=O)Nc2cccc(C)c2C)S(=O)(=O)c2c(C)[nH]c(=O)[nH]c2=O)c1`, which Potency is on record?
**A.** The Potency was 3.26 µM (active).

**Q.** `Cc1cc(Cl)nc(NC(=O)Nc2cccc(Cl)c2)n1` was tested. Which “activity change, negative = inhibition” value did it give?
**A.** Its value is 20.8%.

**Q.** `CCCCN(CCCN)c1ccc(Br)cn1` was tested. Which “activity change, negative = inhibition” value did it give?
**A.** The value was -10.7%.

**Q.** How did the Potency turn out when `O=S(=O)(c1ccc2ccccc2c1)N1CCN(c2nc(-c3ccccc3)nc3ccccc23)CC1` was run?
**A.** The Potency was 4.61 µM (active).

**Q.** Which Potency does the source give for `Cc1ccc(S(=O)(=O)N2CCCN(c3nc(-c4cccs4)nc4ccccc34)CC2)cc1` here?
**A.** The Potency was 5.66 µM (active).

**Q.** With `Cc1ccccc1NC(=O)Nc1ccccn1` as the compound, how does the “activity change, negative = inhibition” value read?
**A.** Its value is 2.43%.

**Q.** For `CCc1ccc(NC(=O)CN(c2ccc(OC)cc2)S(=O)(=O)c2c(C)[nH]c(=O)[nH]c2=O)cc1`, which Potency is on record?
**A.** Its Potency is 6.51 µM (active).

**Q.** With `c1ccc(CNc2nc(-c3ccccc3)nc3ccccc23)cc1` as the compound, how does the Potency read?
**A.** Its Potency is 10.1 µM (active).

**Q.** Which Potency does the source give for `O=S(=O)(Cc1ccccc1)N1CCN(c2nc(-c3cccs3)nc3ccccc23)CC1` here?
**A.** The Potency was 2.25 µM (active).

**Q.** With `Oc1ccccc1Nc1nc(NCC2CCCO2)c2ccccc2n1` (centres undefined) as the compound, how does the “activity change, negative = inhibition” value read?
**A.** The value was -38.7%.
